Test results published in PubChem BioAssay (NCI).
Compounds without any hit were thinned out: in the full panel of roughly 83,000, 20% have a hit.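 Treatment: one concentration, 48 hours, 96-well format. Scoring: percent growth, with anything below 10 considered active.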 A number with no mark means an inactive call. Calls of active or inactive are those of the source.

How the values were obtained:
Experiment in all cases: NCI-60 one-dose screen, 48 h (100 = growth as untreated, 0 = no growth, -100 = all killed)
Settings in all cases: 10 µM unless noted
NCI-H23 lung = test system: NCI-H23 lung
NCI-H226 lung = test system: NCI-H226 lung
NCI-H322M lung = test system: NCI-H322M lung
HOP-62 NSCLC = test system: HOP-62 NSCLC
NCI-H460 lung = test system: NCI-H460 lung
HOP-92 NSCLC = test system: HOP-92 NSCLC
NCI-H522 lung = test system: NCI-H522 lung
A549/ATCC NSCLC = test system: A549/ATCC NSCLC
786-0 renal = test system: 786-0 renal
COLO 205 colon = test system: COLO 205 colon

| Compound | growth (NCI-H23 lung) | growth (NCI-H226 lung) | growth (NCI-H322M lung) | growth (HOP-62 NSCLC) | growth (NCI-H460 lung) | growth (HOP-92 NSCLC) | growth (NCI-H522 lung) | growth (A549/ATCC NSCLC) | growth (786-0 renal) | growth (COLO 205 colon) |
| --- | --- | --- | --- | --- | --- | --- | --- | --- | --- | --- |
| COc1ccc(-c2cnoc2-c2ccc(OC)cc2O)cc1 | 29.9% | 78.8% | 74.6% | 36.9% | 7.27% (active) | 52.1% | -16% (active) | 40.9% | 44.5% | 72.4% |
| CC(C)OC(=O)N1CCOCC1 | 98.1% | 101% | 106% | 98.9% | 107% | 92.2% | 95.9% | 103% | 104% | 101% |
| CCCCCCCCCCCCCCCCCCNC(=O)[C@H]1CSC(c2ccc(OC)cc2O)N1 (stereo not given in full) | 83.3% | 90.4% | 67.5% | 63.9% | 13.4% | 66% | 65.8% | 73.8% | 82.2% | 97.1% |
| CCCCCCCCCCCCCCCCCCNC(=O)[C@H]1CSC(c2cccs2)N1 (stereo not given in full) | 18.9% | -77.5% (active) | 0.224% (active) | -90.3% (active) | -78.4% (active) | 46.3% | 38.6% | 8.15% (active) | 3.69% (active) | 80.6% |
| COc1ccc(-c2nc3sccn3c2/C=C/C(=O)c2cc(F)cc(F)c2)cc1 | 76.3% | 80.5% | 123% | 85.8% | 88.4% | 18.6% | 48.6% | 89.3% | 89.1% | 68.3% |
| O=C(NS(=O)(=O)c1ccc2ccccc2c1)n1cc(-c2ccncc2)c(-c2ccc(Cl)c(O)c2)n1 | 61.5% | 84.9% | 116% | 92.1% | 89.7% | 48.1% | 61.5% | 78% | 99.1% | 105% |
| COc1cccc(CC(C)=C(c2ccc(OCCN(C)C)cc2)c2ccc(OCCN(C)C)cc2)c1 | 70% | 31.3% | 1.04% (active) | 3.07% (active) | -64.9% (active) | 10.2% | -39.8% (active) | -21.7% (active) | -91% (active) | -70.5% (active) |
| COc1cc(-c2nn(-c3cccc(NC(=O)Nc4ccc(Cl)c(C(F)(F)F)c4)c3)cc2-c2ccncc2)ccc1Cl | 5.69% (active) | 12.1% | 32.3% | 5.4% (active) | 1.7% (active) | -37.5% (active) | -13.9% (active) | -10.4% (active) | 15.1% | -91.6% (active) |
| Clc1ccccc1-c1nc2ccccc2[nH]1 | 90% | 120% | 152% | 92% | 104% | 92.4% | 87.9% | 105% | 46.3% | 112% |
| N#Cc1c(Nc2ccccc2)nc2n(c1=O)-c1ccccc1Sc1ccccc1-2 | 88.5% | 84.4% | 90.7% | 98.8% | 90.7% | 58.7% | 75.2% | 78.8% | 90.2% | 84.1% |
| N=C(N)c1ccc(-c2ccc(-c3ccc4ccccc4c3)s2)cc1 | 88.7% | 96.7% | 97% | 97.6% | 99.7% | 79.3% | 104% | 71.5% | 95% | 97.9% |
| O=C1/C(=C/c2ccccc2)Oc2ccc(O)c(I)c21 | 96.5% | 74.9% | 94.5% | 100% | 103% | 86% | 84% | 103% | 98.9% | 120% |
| O=[N+]([O-])c1cccc(-c2nc3sccn3c2-c2ccnc(NCCCNS(=O)(=O)c3ccc(Cl)cc3)n2)c1 | 42.8% | 44.2% | 78.5% | 84% | 57.4% | 67.2% | 28.4% | 43.1% | 78.7% | 49.2% |
| COc1ccc(OC)c(C2OC(c3ccc4ccccc4c3O)=NN2C(C)=O)c1 (stereo not given) | 80% | 87.1% | 77.5% | 65.4% | 43% | 54.4% | 35.6% | 56.5% | 81.9% | 77.1% |
| CC1=NC2=CC=CC3=NC(C(Cl)(Cl)Cl)=NC(=N1)N23 | 59.9% | 83.5% | 92.5% | 96.2% | 69.1% | 118% | 54.9% | 80% | 88.7% | 88.9% |
| Cc1ccc(N2CCN(C(C)C(N)=O)CC2)cc1 (stereo not given) | 104% | 109% | 116% | 109% | 121% | 123% | 90.7% | 113% | 103% | 122% |
| O=C(NCCCNc1nccc(-n2ccc3cccnc32)n1)c1c(F)cccc1F | 101% | 99.4% | 103% | 101% | 104% | 110% | 101% | 102% | 98% | 113% |
| COc1cc(-c2nn(-c3cccc(NC(=O)c4ccc(N5CCOCC5)c(C(F)(F)F)c4)c3)cc2-c2ccncc2)ccc1Cl | 15.6% | 42.5% | 54.2% | 29.5% | 5.02% (active) | 11.5% | 0.2% (active) | 3.58% (active) | -3.26% (active) | -43.4% (active) |
| C/C=C(\C)C(C(=O)NC1CCCCC1)N(C(=O)C1CCc2cc(F)ccc2O1)c1ccc(Cl)cc1 (stereo not given) | 103% | 93.7% | 110% | 93.6% | 104% | 108% | 92% | 96.2% | 101% | 106% |
| COc1ccc(N2CCN(Cc3cc(C(=O)/C=C/c4c[nH]c5ccccc45)ccc3O)CC2)cc1 | 102% | 100% | 100% | 89% | 106% | 89.9% | 95.2% | 102% | 105% | 107% |
| O=C1Nc2ccc(Cl)cc2C12Nc1cc(Cl)ccc1S2 (stereo not given) | 69.1% | 105% | 100% | 103% | 62.7% | 77.2% | 47.1% | 72.9% | 89.4% | 101% |
| CC(C)(C)Nc1c(-c2cccs2)nc2ncccn12 | 96.6% | 90.6% | 98.7% | 104% | 102% | 98.8% | 80.3% | 98.1% | 104% | 110% |
| COc1cc(-c2nn(C(=O)NS(=O)(=O)c3ccccc3)cc2-c2ccncc2)ccc1Cl | 88.1% | 66.9% | 97.2% | 58.9% | 103% | 28.3% | 77% | 71.9% | 71.4% | 70.6% |
| COc1cc(Cn2cc3c(c2)-c2oncc2CC3)cc(OC)c1OC | 15.7% | 17.7% | -2.65% (active) | 42.1% | 3.87% (active) | 56.4% | -20% (active) | 29.6% | 12.8% | -67.2% (active) |
| O=C(Nc1ccc(NCCN2CCOCC2)nc1)c1ccc([N+](=O)[O-])cc1 | 100% | 109% | 107% | 103% | 110% | 103% | 95.2% | 98.3% | 104% | 110% |
| COc1cc2c(cc1O)CCN1C[C@@H](CC(C)C)[C@@H](O)C[C@@H]21 | 99.9% | 96.6% | 105% | 93.5% | 116% | 63.8% | 93.6% | 107% | 92% | 127% |
| CCC(=O)OC1=CN2C(=NC(c3ccc(N)cc3)=CC2c2cc(OC)c(OC)c(OC)c2)S1 (stereo not given) | 84.8% | 75% | 63% | 48.1% | 16.7% | 48.4% | 40.6% | 39.2% | 72.1% | 47% |
